Inconclusive results are not listed. Where a call stands in place of a potency, no number is given. Active and inactive are the calls of the source. Calls come from the whole dose curve; as a rule, active = well fitted curve in the direction sought with a large enough effect; inconclusive = small, poorly fitted or top-dose-only effect, or another doubt; inactive = no such curve, though single readings can be large; an effect the other way counts as inactive or inconclusive.
Assays:
[1] = target: Thioredoxin reductase 1, cytoplasmic (Rattus norvegicus) (UniProt O89049); experiment: qHTS Assay for Substrates of Mammalian Selenoprotein Thioredoxin Reductase 1 (TrxR1) (AID 488772);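 note: NADPH fluorescence in the first read after selenite addition and not the 8 min delta; a drop in NADPH fluorescence below the no-compound background marks a TrxR1 substrate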; note: potency is the fitted concentration of half-maximal effect
Chain of Thioredoxin reductase 1, cytoplasmic (Rattus norvegicus) (O89049 whole entry, looked up): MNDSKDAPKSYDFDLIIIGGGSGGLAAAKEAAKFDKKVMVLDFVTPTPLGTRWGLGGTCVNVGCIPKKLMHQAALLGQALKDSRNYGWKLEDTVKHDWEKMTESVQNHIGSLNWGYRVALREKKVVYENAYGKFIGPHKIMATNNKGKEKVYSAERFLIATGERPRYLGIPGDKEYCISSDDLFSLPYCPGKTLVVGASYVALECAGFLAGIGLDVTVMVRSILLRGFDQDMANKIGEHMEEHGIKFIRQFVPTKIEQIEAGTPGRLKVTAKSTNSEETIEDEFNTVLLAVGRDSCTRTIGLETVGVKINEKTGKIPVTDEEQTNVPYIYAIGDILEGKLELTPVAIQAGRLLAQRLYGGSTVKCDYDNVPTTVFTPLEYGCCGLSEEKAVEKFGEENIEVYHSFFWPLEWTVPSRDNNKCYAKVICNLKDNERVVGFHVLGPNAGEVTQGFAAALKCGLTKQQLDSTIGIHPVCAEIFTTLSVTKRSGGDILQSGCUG
In short: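 Quantitative HTS in Tris-HCl buffer at pH 7.5 with EDTA and Tween-20, using rat TrxR1, 400 uM NADPH and 400 uM selenite (final). A fall in initial NADPH fluorescence relative to background marked substrate behaviour.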

[2] = target: Thioredoxin reductase 1, cytoplasmic (Rattus norvegicus) (UniProt O89049); experiment: qHTS Assay for Inhibitors of Mammalian Selenoprotein Thioredoxin Reductase 1 (TrxR1) (AID 488773); conditions: Potency: inhibition; note: nearly all actives have a fitted effect of over 40% in size; note: potency is the fitted concentration of half-maximal effect
In short: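 Steps: enzyme (90 nM) plus NADPH (400 uM final), 5 min at ~22 deg C; compound added, 15 min; selenite (400 uM final) added; fluorescence followed for 8 min. Concentration-response curves derived from the normalized delta values.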

[3] = target: Methanococcus maripaludis chaperonin (MmCpn) (UniProt Q6LX38); experiment: High-Throughput Screening for Modulators of Cytosolic Chaperonin Activity: MmCpn Primary Screen (AID 488978);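 note: 50 nM MmCpn enzyme hydrolysing 30 µM ATP at 37 °C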
Chain of Methanococcus maripaludis chaperonin (MmCpn) (Q6LX38 1-543): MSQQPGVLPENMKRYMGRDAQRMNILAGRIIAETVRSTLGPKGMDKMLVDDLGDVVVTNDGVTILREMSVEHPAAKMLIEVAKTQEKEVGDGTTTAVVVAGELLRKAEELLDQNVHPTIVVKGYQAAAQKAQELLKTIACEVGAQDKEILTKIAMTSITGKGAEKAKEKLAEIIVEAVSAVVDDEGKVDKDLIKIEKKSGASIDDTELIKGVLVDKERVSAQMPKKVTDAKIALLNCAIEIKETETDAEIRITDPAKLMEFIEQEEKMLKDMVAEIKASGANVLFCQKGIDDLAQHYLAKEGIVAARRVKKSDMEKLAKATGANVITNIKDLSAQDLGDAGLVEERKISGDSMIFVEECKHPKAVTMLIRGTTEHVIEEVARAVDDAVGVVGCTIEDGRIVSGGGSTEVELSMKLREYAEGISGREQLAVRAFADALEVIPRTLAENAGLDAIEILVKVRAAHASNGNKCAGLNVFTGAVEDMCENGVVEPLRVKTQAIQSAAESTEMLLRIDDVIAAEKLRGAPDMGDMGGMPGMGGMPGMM
In short: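 ATPase activity of 50 nM MmCpn was assayed with 30 uM ATP, 10 minutes at 37C, after a 5 min compound preincubation at room temperature. ADP production was read as HTRF emission at 590 and 665 nm.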

[4] = Quantitative high throughput screen for delayed death inhibitors of the malarial parasite plastid, 96 hour incubation (AID 488745); note: nearly all actives have a fitted effect of over 70% in size; note: potency is the fitted concentration of half-maximal effect
In short: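 P. falciparum carrying an integrated firefly luciferase reporter, grown in erythrocytes (2% hematocrit, 0.1% parasitemia final) in RPMI 1640/0.5% Albumax, was exposed to compound for 96 h (two generations) at 37 C, 5% CO2. Luminescence decrease indicated growth inhibition.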

[5] = Quantitative high throughput screen for delayed death inhibitors of the malarial parasite plastid, 48 hour incubation (AID 488752); note: nearly all actives have a fitted effect of over 65% in size
In short: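 Erythrocytes infected with P. falciparum carrying an integrated firefly luciferase reporter (2% hematocrit, 0.1% parasitemia final) were exposed to compounds in RPMI 1640/0.5% Albumax for 48 h at 37 C, 5% CO2. Growth inhibition was scored as reduced luminescence.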

[6] = target: Flap endonuclease 1 (Homo sapiens) (UniProt P39748); experiment: qHTS Validation Assay for the Inhibitors of Human Flap endonuclease 1 (FEN1) (AID 488816)
Chain of Flap endonuclease 1 (Homo sapiens) (P39748 whole entry, looked up): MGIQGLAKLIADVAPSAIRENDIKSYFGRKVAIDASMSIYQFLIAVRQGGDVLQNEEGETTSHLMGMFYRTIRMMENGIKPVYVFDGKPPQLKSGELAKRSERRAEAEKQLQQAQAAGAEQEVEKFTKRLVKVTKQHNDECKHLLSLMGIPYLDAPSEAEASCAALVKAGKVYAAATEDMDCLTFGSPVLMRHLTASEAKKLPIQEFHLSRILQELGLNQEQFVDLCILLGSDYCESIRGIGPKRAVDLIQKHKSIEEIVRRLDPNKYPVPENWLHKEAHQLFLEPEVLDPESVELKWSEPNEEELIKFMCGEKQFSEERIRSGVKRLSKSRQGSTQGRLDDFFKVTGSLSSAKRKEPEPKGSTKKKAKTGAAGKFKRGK
In short: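 FEN1, dispensed as a 10 nM reagent, was preincubated with pin-transferred compounds for 15 min at room temperature before substrate was added (50 nM final). Plates were read at 0 and 15 min, and a four-parameter Hill equation was fitted to the concentration-response data.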

[7] = target: Chromobox protein homolog 1 (Homo sapiens) (UniProt P83916); experiment: qHTS Validation Assay for Inhibitors of HP1-beta Chromodomain Interactions with Methylated Histone Tails (AID 488953); note: nearly all actives have a fitted effect of over 50% in size; note: potency is the fitted concentration of half-maximal effect
Chain of Chromobox protein homolog 1 (Homo sapiens) (P83916 whole entry, looked up): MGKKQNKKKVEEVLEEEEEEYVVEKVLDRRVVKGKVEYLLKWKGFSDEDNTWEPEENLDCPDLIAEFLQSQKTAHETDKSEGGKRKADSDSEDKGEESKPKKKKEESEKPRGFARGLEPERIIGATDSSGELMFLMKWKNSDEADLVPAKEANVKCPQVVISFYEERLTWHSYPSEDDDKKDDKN
In short: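 HP1-beta (50 nM) was preincubated 30 min at room temperature with biotinylated H3(1-18)K9me3 peptide (50 nM) in PBS pH 7.4, 0.01% Tween-20, then with compounds 30 min. AlphaScreen signal was read after streptavidin donor/nickel chelate acceptor beads (10 ug/mL final).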

[8] = target: Transient receptor potential cation channel subfamily V member 1 (Homo sapiens) (UniProt Q8NER1); experiment: HTS Assay for Compounds that Act as Enhancers of the Vanilloid Receptor 1 (AID 488979)
Chain of Transient receptor potential cation channel subfamily V member 1 (Homo sapiens) (Q8NER1 whole entry, looked up): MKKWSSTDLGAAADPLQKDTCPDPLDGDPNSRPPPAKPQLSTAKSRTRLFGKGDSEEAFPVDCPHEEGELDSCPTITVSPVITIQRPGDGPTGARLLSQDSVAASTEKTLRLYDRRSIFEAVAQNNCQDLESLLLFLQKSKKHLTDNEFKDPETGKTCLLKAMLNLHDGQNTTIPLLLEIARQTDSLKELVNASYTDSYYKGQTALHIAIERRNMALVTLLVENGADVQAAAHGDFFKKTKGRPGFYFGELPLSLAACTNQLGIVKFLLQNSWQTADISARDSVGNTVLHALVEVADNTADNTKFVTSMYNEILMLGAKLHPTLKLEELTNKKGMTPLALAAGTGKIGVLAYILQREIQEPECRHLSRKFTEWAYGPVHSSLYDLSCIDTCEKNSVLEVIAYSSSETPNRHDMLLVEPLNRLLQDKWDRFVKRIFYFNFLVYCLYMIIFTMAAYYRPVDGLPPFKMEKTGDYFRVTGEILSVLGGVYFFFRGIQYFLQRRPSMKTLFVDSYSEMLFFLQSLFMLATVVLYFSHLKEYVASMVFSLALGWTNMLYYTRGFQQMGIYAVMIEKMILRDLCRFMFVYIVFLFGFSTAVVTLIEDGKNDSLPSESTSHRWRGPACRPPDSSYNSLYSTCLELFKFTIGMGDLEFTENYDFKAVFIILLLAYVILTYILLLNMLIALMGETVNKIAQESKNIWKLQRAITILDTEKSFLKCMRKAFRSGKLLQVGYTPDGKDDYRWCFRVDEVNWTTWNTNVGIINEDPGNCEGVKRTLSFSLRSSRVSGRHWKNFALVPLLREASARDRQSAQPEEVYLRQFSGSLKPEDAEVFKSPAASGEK
In short: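 TRPV1-expressing cells loaded with Fluo-8 calcium dye; compounds added and calcium influx read kinetically for 3 min (agonist phase), then capsaicin at EC20 added and read 2 min more for enhancement. Fluorescence ex 480/em 520 nm.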

[9] = target: Thyrotropin receptor (Homo sapiens) (UniProt P16473); experiment: qHTS Assay for Antagonists of the Thyroid Stimulating Hormone Receptor (AID 488980); note: series mostly up to about 58 µM
Chain of Thyrotropin receptor (Homo sapiens) (P16473 whole entry, looked up): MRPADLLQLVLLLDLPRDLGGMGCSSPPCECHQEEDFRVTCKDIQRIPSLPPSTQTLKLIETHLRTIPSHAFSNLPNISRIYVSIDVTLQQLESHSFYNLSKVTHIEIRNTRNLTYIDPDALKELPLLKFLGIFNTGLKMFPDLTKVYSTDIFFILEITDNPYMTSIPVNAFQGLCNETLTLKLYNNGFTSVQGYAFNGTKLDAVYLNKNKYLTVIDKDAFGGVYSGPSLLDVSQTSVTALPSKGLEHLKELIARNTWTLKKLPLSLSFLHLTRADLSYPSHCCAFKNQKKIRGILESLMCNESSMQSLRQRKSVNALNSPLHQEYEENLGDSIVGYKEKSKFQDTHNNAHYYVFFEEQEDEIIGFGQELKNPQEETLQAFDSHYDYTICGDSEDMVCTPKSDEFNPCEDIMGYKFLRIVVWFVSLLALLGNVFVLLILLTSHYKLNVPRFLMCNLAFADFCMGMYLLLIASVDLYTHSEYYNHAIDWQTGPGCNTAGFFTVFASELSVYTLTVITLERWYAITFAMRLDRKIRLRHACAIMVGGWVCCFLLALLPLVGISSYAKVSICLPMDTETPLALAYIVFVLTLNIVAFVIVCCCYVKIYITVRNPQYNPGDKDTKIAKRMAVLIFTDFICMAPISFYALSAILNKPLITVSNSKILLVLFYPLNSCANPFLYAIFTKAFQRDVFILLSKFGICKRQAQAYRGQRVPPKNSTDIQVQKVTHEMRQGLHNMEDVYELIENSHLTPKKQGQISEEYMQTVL
In short: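 Inhibition of cAMP raised by EC80 TSH (4 nM final) was read by HTRF, with lysate cAMP competing against cAMP-d2 for cryptate antibody after 30 min at room temperature. The cells were transfected HEK293 held in phosphodiesterase inhibitor RO 20-1724 at 70 uM.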

[10] = target: ATP-dependent 6-phosphofructokinase (Trypanosoma brucei brucei) (UniProt O15648); experiment: qHTS Validation Assay to Find Inhibitors of T. brucei phosphofructokinase (AID 485368); conditions: outcome: dose series up to 57.5 µM
Chain of ATP-dependent 6-phosphofructokinase (Trypanosoma brucei brucei) (O15648 whole entry, looked up): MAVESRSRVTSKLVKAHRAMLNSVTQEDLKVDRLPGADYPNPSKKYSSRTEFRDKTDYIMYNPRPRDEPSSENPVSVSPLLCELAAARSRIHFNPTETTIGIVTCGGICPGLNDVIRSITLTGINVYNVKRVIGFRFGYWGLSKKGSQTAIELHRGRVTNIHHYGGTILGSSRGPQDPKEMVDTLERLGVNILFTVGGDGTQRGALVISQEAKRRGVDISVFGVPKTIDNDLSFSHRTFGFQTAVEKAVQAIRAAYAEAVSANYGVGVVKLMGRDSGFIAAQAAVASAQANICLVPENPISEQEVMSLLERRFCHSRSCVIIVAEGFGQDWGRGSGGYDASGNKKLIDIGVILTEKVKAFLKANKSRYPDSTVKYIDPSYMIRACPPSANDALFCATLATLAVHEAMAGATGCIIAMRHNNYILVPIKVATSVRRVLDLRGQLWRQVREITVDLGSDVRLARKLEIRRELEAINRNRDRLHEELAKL
In short: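 Enzyme reaction in triethanolamine buffer pH 8.0 with 5 mM MgCl2, 0.01% Tween20 and 0.1% BSA; PFK 1.25 nM, F6P 0.5 mM, ATP 0.1 mM, 45 min RT. ADP quantified by ADP-Glo.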

Compound	Potency [1]	Potency [2]	outcome [3]	Potency [4]	outcome [5]	outcome [6]	Potency [7]	outcome [8]	outcome [9]	outcome [10]
Clc1ccc(C(c2ccc(Cl)cc2)n2cc[n+](CC(OCc3ccc(Cl)cc3Cl)c3ccc(Cl)cc3Cl)c2)cc1 (centres undefined)	inactive	inactive	inactive	–	–	–	–	–	–	–
CCCNC(=O)NS(=O)(=O)c1ccc(Cl)cc1	inactive	inactive	inactive	inactive	inactive	inactive	inactive	inactive	inactive	–
CC(=O)CCCCn1c(=O)c2c(ncn2C)n(C)c1=O	inactive	inactive	inactive	inactive	inactive	–	inactive	inactive	inactive	inactive
O=C1NCC2(CCN(CCc3ccccc3)CC2)O1	inactive	inactive	inactive	inactive	inactive	inactive	inactive	inactive	inactive	–
COC(=O)[C@@H]1[C@H]2C[C@H]3c4[nH]c5ccccc5c4CCN3C[C@@H]2CC[C@@H]1O	inactive	inactive	inactive	inactive	inactive	–	inactive	inactive	inactive	inactive
CC(=O)O[C@]1(C(C)=O)CC[C@H]2[C@@H]3C=C(Cl)C4=CC(=O)[C@@H]5C[C@@H]5[C@]4(C)[C@H]3CC[C@@]21C	inactive	inactive	inactive	–	–	inactive	inactive	–	–	inactive
C[N+](C)(C)CC(=O)O	inactive	inactive	inactive	–	–	–	–	–	–	–
NC(N)=Nc1nc(CSCC/C(N)=N/S(N)(=O)=O)cs1	inactive	inactive	inactive	inactive	inactive	inactive	inactive	inactive	–	–
CC(C)(C)c1ccc(C(O)CCCN2CCC(C(O)(c3ccccc3)c3ccccc3)CC2)cc1 (centres undefined)	inactive	inactive	inactive	inactive	inactive	–	–	inactive	inactive	inactive
CC(=O)N[C@@H](CS)C(=O)O	inactive	inactive	inactive	inactive	inactive	inactive	inactive	inactive	inactive	inactive
CC1(C)CCC2=C(O1)c1ccccc1C(=O)C2=O	18.9 µM (active)	–	inactive	–	–	inactive	–	inactive	inactive	–
COc1ccc(Cc2nccc3cc(OC)c(OC)cc23)cc1OC	inactive	–	inactive	–	–	–	–	–	–	inactive
O=C(NCCN1CCOCC1)c1ccc(Cl)cc1	inactive	inactive	inactive	–	–	–	–	–	–	inactive
CCn1cc(C(=O)O)c(=O)c2ccc(C)nc21	inactive	inactive	inactive	–	–	–	inactive	–	–	inactive
CCN(CC)CCOC(=O)c1ccc(N)cc1	inactive	inactive	inactive	inactive	inactive	inactive	inactive	inactive	inactive	inactive
O=C(O)CCc1nc(-c2ccccc2)c(-c2ccccc2)o1	inactive	inactive	inactive	inactive	inactive	–	inactive	inactive	inactive	inactive
CC(=O)c1ccc(S(=O)(=O)NC(=O)NC2CCCCC2)cc1	inactive	inactive	inactive	inactive	inactive	–	inactive	inactive	inactive	inactive
CN(C)CCC(c1ccccc1)c1ccccn1 (centres undefined)	inactive	inactive	inactive	inactive	inactive	–	inactive	inactive	inactive	inactive

Compound	Potency [1]	Potency [2]	outcome [3]	Potency [4]	outcome [5]	outcome [6]	Potency [7]	outcome [8]	outcome [9]	outcome [10]
O=C1NC(=O)C(c2ccccc2)(c2ccccc2)N1	inactive	inactive	inactive	inactive	inactive	inactive	inactive	inactive	inactive	inactive
CCN(CC)C(=O)c1ccc(O)c(OC)c1	inactive	inactive	inactive	inactive	inactive	–	inactive	inactive	inactive	inactive
CC(C)OC(=O)C(C)(C)Oc1ccc(C(=O)c2ccc(Cl)cc2)cc1	inactive	inactive	inactive	–	–	inactive	inactive	inactive	inactive	–
NCCS	–	inactive	inactive	inactive	inactive	inactive	–	inactive	–	inactive
O=c1c(-c2ccc(O)cc2)coc2cc(O)ccc12	inactive	8.44 µM (active)	inactive	–	–	inactive	inactive	inactive	inactive	–
Clc1ccc(Cn2c(CN3CCCC3)nc3ccccc32)cc1	inactive	inactive	inactive	–	inactive	inactive	–	inactive	inactive	–
CC(C)NCC(O)COc1cccc2[nH]ccc12 (centres undefined)	inactive	inactive	inactive	inactive	inactive	–	–	inactive	inactive	–
CC/C(=C(\c1ccccc1)c1ccc(OCCN(C)C)cc1)c1ccccc1	inactive	inactive	inactive	13.1 µM (active)	–	inactive	35.5 µM (active)	inactive	inactive	inactive
C[N+](C)(C)CCCCCC[N+](C)(C)C	inactive	inactive	inactive	inactive	inactive	inactive	inactive	inactive	–	inactive
CC1=C(/C=C/C(C)=C/C=C/C(C)=C/C(=O)Nc2ccc(O)cc2)C(C)(C)CCC1	–	–	inactive	–	–	inactive	39.8 µM (active)	–	inactive	inactive
COc1ccccc1N1CCN(CCCNc2cc(=O)n(C)c(=O)n2C)CC1	inactive	–	inactive	–	inactive	inactive	inactive	inactive	inactive	–
CCN1CCC[C@H]1CNC(=O)c1cc(S(N)(=O)=O)ccc1OC	inactive	inactive	inactive	inactive	inactive	inactive	inactive	inactive	inactive	–
COc1cccc(-c2cc(=O)c3ccccc3o2)c1N	inactive	inactive	inactive	–	–	inactive	inactive	inactive	inactive	–
CCN(CC)CCNC(=O)c1ccc(N)cc1	inactive	inactive	inactive	inactive	inactive	–	inactive	–	inactive	inactive
CCCCC1C(=O)N(c2ccccc2)N(c2ccccc2)C1=O	inactive	inactive	inactive	–	–	inactive	–	inactive	inactive	–
Cc1cccc(C)c1OCC(C)N (centres undefined)	inactive	inactive	inactive	inactive	inactive	inactive	inactive	inactive	inactive	–
O=c1cc(-c2ccc(O)cc2)oc2cc(O)cc(O)c12	inactive	inactive	inactive	–	–	inactive	inactive	inactive	inactive	–
CCCCCN(C)CCC(O)(P(=O)(O)O)P(=O)(O)O	inactive	inactive	inactive	–	–	inactive	inactive	–	–	inactive

— PubChem BioAssay (NCATS)
